The text below walks through data of ChEMBL document CHEMBL4513216, “Probing the Open Global Health Chemical Diversity Library for Multistage-Active Starting Points for Next-Generation Antimalarials” (ACS Infect Dis, 2020).

Each structure is given as a SMILES string. In all, about 69,000 compounds went through this assay and about 8,600 (12%) showed an effect of 50% or more. The full list was thinned out, with strong results kept by preference.

This assay deals with Plasmodium berghei. Put plainly: Screen against P. berghei liver stage (PbLuc), transformed with Luciferase, at 10uM. Conditions: tested at 10 uM. In kind it is functional, HepG2.
On to `COc1ccccc1NC(=O)Cc1c(C)nc2c(c1C)c(=O)[nH]n2C`, for which the INHIBITION was -16.5%.
Consider `CC(C)NC(=O)c1nc(COc2ccc3c(c2)OCO3)no1`, for which the INHIBITION was 32.8%.
For `Cc1cc(NC(=O)C2CCN(c3ncccc3C#N)CC2)no1`, the INHIBITION is reported as 50.1%.
For `O=c1[nH]c(-c2ccccn2)nc2c1CCN(Cc1cccc(O)c1)C2`, the INHIBITION was 11.1%.
To `COCCC(=O)N1CCCC1c1nccnc1Nc1ncccn1` (stereo not drawn) belongs 33.7%; to `COc1nn(C)c2c1CCCN(C(=O)c1cccn1C)C2`, 8.67%.
On to `CCCNC(=O)c1cc(OC)c(OC)cc1N(C)S(C)(=O)=O`, for which the INHIBITION came out at 24.9%.
Turning to `Cc1nn(C)c(C)c1CCC(=O)N(C)Cc1ccc(C#N)cc1`, the INHIBITION turned out to be -12.5%.
As for `Cc1noc(C)c1CN1C[C@H](OCc2ccncc2)[C@H]2OCCC[C@H]21`, the INHIBITION was -10.3%.
The value for `COc1cccc(CN2CCc3nc(C(=O)NCC(C)C)sc3CC2)c1` was 84.5%.
As for `CCc1ccc(C(=O)N2CCC(c3nncn3CC)CC2)s1`, the INHIBITION is on record as 9.14%.
To `O=C(c1cc2c(F)cccc2[nH]1)N1CCCCC1Cn1cccn1` (stereo not drawn) belongs -4.94%; to `CN(C)C(=O)[C@@H]1CCO[C@@H]2CCN(CCOCc3ccccc3)C[C@H]21`, 43.1%; to `O=C(CCc1nc(-c2ccccc2)no1)N[C@H]1COC[C@@H]1N1CCCC1`, -12.1%.
For the molecule `Cc1ncsc1CN1Cc2cn(C)nc2C(COCC2CC2)C1` (stereo not drawn), the INHIBITION was 43.9%.
Regarding `CCCN(C)CC1CCN(c2ccc(Br)c(C)n2)C1` (stereo not drawn), the INHIBITION amounted to 74.8%.
For the molecule `CC(=O)N1N=C(c2ccco2)OC1C(=O)NCCc1ccc(O)cc1` (stereo not drawn), the INHIBITION worked out at 48%.
As for `COc1ccccc1C1(CNCc2cccc(O)c2)CCOCC1`, the INHIBITION was 51.3%.
With `CCS(=O)(=O)N1CCc2cc(C(=O)NC)c(N(C)C)nc2CC1`, the INHIBITION is 19.8%.
Consider `COc1cc(C2(C(=O)NC3CCN(CC4CC4)CC3)CC2)ccc1C`, for which the INHIBITION is 25.5%.
As to `Clc1cccc(C(NCc2ncc[nH]2)c2ccccn2)c1` (stereo not drawn), the INHIBITION stood at 83.2%.
The value for `COCC(=O)NCc1cc(=O)n2c(n1)CN(C)CCC2` was 59.3%.
For the molecule `O=C(c1n[nH]c(=O)c2ccccc12)N1CCCC1Cn1cccn1` (stereo not drawn), the INHIBITION is reported as 45.9%.
Consider `O=S(=O)(c1ccc(F)cc1)N1CCCC1c1cc[nH]n1` (stereo not drawn), for which the INHIBITION was found to be 33.7%.
To `CN(C)c1cc(C(=O)N2CCCCC2CNS(C)(=O)=O)ccn1` (stereo not drawn) belongs -8.11%; to `Cc1ccccc1-c1noc(CN2CC(n3cccn3)C2)n1`, -33.7%; to `COCCNC(=O)Nc1cccc(COCCOC(C)C)c1`, 18.6%.
Consider `c1csc(N2[C@H](Cn3cncn3)C[C@@H]3CNCC[C@@H]32)n1`, for which the INHIBITION was determined as -86.4%.
Take `c1cnn(CC2CCCN2c2ncnc3sccc23)c1` (stereo not drawn): the INHIBITION was 79.7%.
For `Cc1nnc(SCC(=O)c2cc3c(cc2Cl)NC(=O)C3)s1`, the INHIBITION stood at 48.7%.
Regarding `c1cc(C2CCN(C3CCCCC3)C2)n[nH]1` (stereo not drawn), the INHIBITION was 18.535%.
Turning to `CN(C)C(=O)Cn1c2c(ccc1=O)CC(NCc1ccoc1)CC2` (stereo not drawn), the INHIBITION is given as 8.31%.
As for `COc1cccc(N2CCN(Cc3cccc(CCN)c3)CC2=O)c1`, the INHIBITION stood at 35.1%.
